# Data from PubChem BioAssay AID1159580 (chemical genetic matrix, 2015).
# Several values for one entry are separate records, joined by “and”; a condition that tells them apart may be missing. Equal entries are not always repeated. Screen size: about 5,500 compounds; about 2,000 (36%) were called active. Another 18% or so got no clear call; they are omitted. Some of the results follow. Values without a mark were called inactive. Rule as the data show it: active = normalized growth mostly below about 0.91 (no sharp cut-off); inconclusive = no clear call, values can overlap the other calls; inactive = mostly above about 0.92.
# Experiment: chemical genetic growth profiling, strain panel (AID 1159580);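 also: tested at 20 µM; growth read once vehicle control cultures reached saturation at 30 °C; 1 = growth at the plate median or of vehicle wells; lower values mean less growth of the strain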
# Conditions: S. cerevisiae deletion strains, growth OD
smiles,measurement,setting,value
C/C=C/CC(C)C(O)C1C(=O)NC(CC)C(=O)N(C)CC(=O)N(C)C(CC(C)C)C(=O)NC(C(C)C)C(=O)N(C)C(CC(C)C)C(=O)NC(C)C(=O)NC(C)C(=O)N(C)C(CC(C)C)C(=O)N(C)C(CC(C)C)C(=O)N(C)C(C(C)C)C(=O)N1C (stereo not given),normalized growth,"locus YAL013W, strain DEP1, hits give low values",0.998
same,normalized growth,"locus YAL021C, strain ccr4, hits give low values",1.02
same,normalized growth,"locus YAL026C, strain drs2, hits give low values",1
same,normalized growth,"locus YAL030W, strain snc1, hits give low values",1.02
same,normalized growth,"locus YAL040C, strain CLN3, hits give low values",1.04
same,normalized growth,"locus YBL061C, strain skt5, hits give low values",1.01
same,normalized growth,"locus YBR009C, strain hhf1, hits give low values",1.01
same,normalized growth,"locus YBR021W, strain FUR4, hits give low values",1.02
same,normalized growth,"locus YBR023C, strain chs3, hits give low values",1.01
same,normalized growth,"locus YBR171W, strain sec66, hits give low values",1.01
same,normalized growth,"locus YBR229C, strain ROT2, hits give low values",0.972
same,normalized growth,"locus YBR231C, strain swc5, hits give low values",1.02
same,normalized growth,"locus YBR279W, strain paf1, hits give low values",1.02
same,normalized growth,"locus YCL011C, strain gbp2, hits give low values",1.01
same,normalized growth,"locus YCL016C, strain dcc1, hits give low values",0.996
same,normalized growth,"locus YCL029C, strain bik1, hits give low values",1.01
same,normalized growth,"locus YCL061C, strain MRC1 (second series), hits give low values",0.983
same,normalized growth,"locus YCL061C, strain MRC1, hits give low values",1.02
same,normalized growth,"locus YCL069W, strain vba3, hits give low values",1.02
same,normalized growth,"locus YCR088W, strain abp1, hits give low values",1.02
same,normalized growth,"locus YDL005C, strain med2, hits give low values",1.01
same,normalized growth,"locus YDL035C, strain GPR1, hits give low values",0.979
same,normalized growth,"locus YDL040C, strain nat1, hits give low values",1.01
same,normalized growth,"locus YDL074C, strain BRE1, hits give low values",0.937
same,normalized growth,"locus YDL101C, strain DUN1, hits give low values",0.988
same,normalized growth,"locus YDL134C, strain PPH21, hits give low values",0.983
same,normalized growth,"locus YDL185W, strain tfp1, hits give low values",0.358 (active)
same,normalized growth,"locus YDL192W, strain arf1, hits give low values",1
same,normalized growth,"locus YDR001C, strain nth1, hits give low values",1.01
same,normalized growth,"locus YDR069C, strain doa4, hits give low values",1.03
same,normalized growth,"locus YDR101C, strain arx1, hits give low values",1.02
same,normalized growth,"locus YDR137W, strain rgp1, hits give low values",0.637 (active)
same,normalized growth,"locus YDR150W, strain NUM1, hits give low values",0.996
same,normalized growth,"locus YDR159W, strain sac3, hits give low values",0.993
same,normalized growth,"locus YDR162C, strain NBP2, hits give low values",0.952
same,normalized growth,"locus YDR195W, strain ref2",1.01
same,normalized growth,"locus YDR297W, strain sur2, hits give low values",1.02
same,normalized growth,"locus YDR318W, strain mcm21, hits give low values",1.03
same,normalized growth,"locus YDR334W, strain swr1, hits give low values",1.02
same,normalized growth,"locus YDR335W, strain msn5, hits give low values",1.02
same,normalized growth,"locus YDR388W, hits give low values",1.03
same,normalized growth,"locus YDR392W, strain spt3, hits give low values",0.873
same,normalized growth,"locus YDR502C, strain sam2, hits give low values",1.01
same,normalized growth,"locus YEL003W, strain gim4, hits give low values",1.02
same,normalized growth,"locus YEL037C, strain rad23, hits give low values",1.06
same,normalized growth,"locus YEL061C, strain CIN8 (second series), hits give low values",1
same,normalized growth,"locus YEL061C, strain CIN8, hits give low values",0.996
same,normalized growth,"locus YER002W, strain NOP16, hits give low values",0.966
same,normalized growth,"locus YER015W, strain faa2, hits give low values",1.02
same,normalized growth,"locus YER016W, strain bim1, hits give low values",1.02
same,normalized growth,"locus YER110C, hits give low values",1.02
same,normalized growth,"locus YER111C, strain swi4, hits give low values",0.99
same,normalized growth,"locus YER155C, strain BEM2 (second series), hits give low values",0.952
same,normalized growth,"locus YER155C, strain BEM2, hits give low values",1.03
same,normalized growth,"locus YER167W, strain BCK2, hits give low values",1.03
same,normalized growth,"locus YFR010W, strain ubp6, hits give low values",1
same,normalized growth,"locus YGL078C, strain dbp3, hits give low values",1.02
same,normalized growth,"locus YGL086W, strain mad1, hits give low values",1.02
same,normalized growth,"locus YGL167C, strain pmr1, hits give low values",1.03
same,normalized growth,"locus YGL173C, strain kem1, hits give low values",1.02
same,normalized growth,"locus YGL227W, strain vid30, hits give low values",1.02
same,normalized growth,"locus YGL240W, strain doc1, hits give low values",0.978
same,normalized growth,"locus YGL248W, strain PDE1, hits give low values",0.985
same,normalized growth,"locus YGL253W, strain hxk2, hits give low values",1.02
same,normalized growth,"locus YGR078C, strain PAC10, hits give low values",0.964 and 1.01
same,normalized growth,"locus YGR135W, strain pre9, hits give low values",0.991
same,normalized growth,"locus YGR229C, strain SMI1, hits give low values",0.937 and 1.01
same,normalized growth,"locus YGR252W, strain gcn5, hits give low values",0.913
same,normalized growth,"locus YHR013C, strain ard1, hits give low values",1.03
same,normalized growth,"locus YHR027C, strain rpn1, hits give low values",1.03
same,normalized growth,"locus YHR030C, strain SLT2, hits give low values",1.02 and 0.977
same,normalized growth,"locus YHR079C, strain IRE1 (second series), hits give low values",1.03
same,normalized growth,"locus YHR079C, strain IRE1, hits give low values",0.991
same,normalized growth,"locus YHR094C, strain hxt1, hits give low values",1.02
same,normalized growth,"locus YHR129C, strain ARP1, hits give low values",1.01
same,normalized growth,"locus YHR142W, strain chs7, hits give low values",1.02
same,normalized growth,"locus YHR200W, strain rpn10, hits give low values",1.02
same,normalized growth,"locus YIL066C, strain RNR3, hits give low values",0.986
same,normalized growth,"locus YIL073C, strain SPO22, hits give low values",1.02
same,normalized growth,"locus YIL125W, strain kgd1, hits give low values",1
same,normalized growth,"locus YIR030C, strain dcg1, hits give low values",1.02
same,normalized growth,"locus YJL092W, strain hpr5, hits give low values",1.02
same,normalized growth,"locus YJL095W, strain BCK1 (second series), hits give low values",1.03
same,normalized growth,"locus YJL095W, strain BCK1, hits give low values",0.908 and 0.989
same,normalized growth,"locus YJL115W, strain asf1, hits give low values",1.02
same,normalized growth,"locus YJL129C, strain trk1, hits give low values",1.08
same,normalized growth,"locus YJL134W, strain LCB3, hits give low values",1
same,normalized growth,"locus YJL154C, strain vps35, hits give low values",1.01
same,normalized growth,"locus YJL164C, strain tpk1, hits give low values",1.04
same,normalized growth,"locus YJL166W, strain qcr8, hits give low values",1.02
same,normalized growth,"locus YJL168C, strain set2, hits give low values",1.03
same,normalized growth,"locus YJL187C, strain SWE1 (second series), hits give low values",0.968
same,normalized growth,"locus YJL187C, strain SWE1, hits give low values",1.02
same,normalized growth,"locus YJR043C, strain POL32, hits give low values",1
same,normalized growth,"locus YJR066W, strain TOR1, hits give low values",0.959
